Results: PubChem BioAssay AID1814 (Broad Institute, 2009)
In all, about 300,000 compounds went through this assay and about 22,000 (7.3%) were called active. Another 2% or so got no clear call; they are omitted. This excerpt belongs to a sample that is enriched for actives. Unmarked numbers belong to inactive results. Cut-off read from the data, not from the text of the source: active = activity score below about -60%; inconclusive = mostly about -28% to -61%; inactive = positive scores.

Experiment: Activators via SNCA 5'UTR binding, MLPCN (AID 1814)
Details: alpha-synuclein 5'UTR reporter, activators screen; hits give low values; tested at 7.5 µM

Row | SMILES | activity score
1 | Cn1sc(NC(=O)c2ccccc2)nc1=O | -72.7% (active)
2 | Cc1ccc(-n2ncc3c(Nc4cccc(C(=O)O)c4)ncnc32)cc1 | -200% (active)
3 | CCOc1cc(/C=C2\SC(N3CCCCC3)=NC2=O)ccc1O | -75.9% (active)
4 | O=C(/C=C/c1ccc(Cl)cc1Cl)NCc1ccco1 | -119% (active)
5 | O=C(Nc1ccccc1)c1ccc2c(c1)OCO2 | -148% (active)
6 | Oc1c(Br)cccc1/C=N/Nc1c(F)c(F)c(F)c(F)c1F | -72.3% (active)
7 | Cc1ccc2cc(/C=N/Nc3ccc(C(=O)O)cc3)c(Cl)nc2c1 | -167% (active)
8 | O=C(Nc1ccc(Cl)cc1)/C(=C1\CCCN1)[N+](=O)[O-] | -97.2% (active)
9 | O=C1N/C(=C/c2cccn2-c2ccccc2)C(=O)N1c1cccc(Cl)c1 | -65.3% (active)
10 | CCOC(=O)/C(C#N)=C/c1ccc(N2CCCCC2)cc1 | -72.9% (active)
11 | Cn1ccc(NC(=O)Nc2ccc(Cl)cc2)n1 | -80.2% (active)
12 | CCc1ccc(NC(=O)Nc2ccncc2)cc1 | -76.8% (active)
13 | O=C1N=C(N2CCCC2)S/C1=C\c1cccc(Br)c1 | -122% (active)
14 | Cc1cc(OCc2cc(C(=O)NCc3cc(C(C)C)no3)no2)cc(C)c1Cl | -135% (active)
15 | NC(=O)c1ccccc1N=Cc1ccc2ccccc2c1 | -211% (active)
16 | CSc1nc(-c2ccccc2)nc(C(Cl)Cl)n1 | 114%
17 | O=S(=O)(c1ccc(Br)cc1)N1CCC(c2nc3ccccc3[nH]2)CC1 | 78.3%
18 | COC(=O)c1c(C)[nH]c(C(=O)/C=C/c2ccc(Cl)cc2)c1C | -131% (active)
19 | CSc1nsc(NC(=O)Nc2ccccc2)n1 | -123% (active)
20 | CN1CCN(c2ccc(NC(=O)c3ccccc3)cc2)CC1 | -102% (active)
21 | COc1ccc(-c2cn3ccc(C)cc3n2)cc1 | 92.2%
22 | N#Cc1cccc(NC(=O)COC(=O)c2ccccc2C(=O)c2ccc(Cl)c([N+](=O)[O-])c2)c1 | -63.7% (active)
23 | N/C(=N\OC(=O)Cc1ccc([N+](=O)[O-])cc1)c1ccccn1 | -161% (active)
24 | COc1ccccc1-c1nnc(SCC(=O)Nc2ccccc2)o1 | -187% (active)
25 | COc1ccc(-c2csc3nc(-c4ccccc4F)oc(=O)c23)cc1OC | -63.1% (active)
26 | COc1c(C)c2c(c(O)c1C/C=C(\C)CCC(=O)O)C(=O)OC2 | 76.6%
27 | O=C(NC1CCCCC1)c1cc(C2CC2)on1 | -78% (active)
28 | Nc1c(C(=O)NCc2ccccc2)sc2nc3c(cc12)C(=O)CCC3 | -63.1% (active)
29 | CC(C)CNC(=S)NC(=O)c1ccc(Cl)cc1 | -111% (active)
